Results: PubChem BioAssay (NCATS)
Inconclusive results are not listed. Calls of active or inactive are those of the source. Calls follow the shape of the full dose curve.

Assay: qHTS Assay for Lipid Storage Modulators (AID 1519); as to activity change, negative = inhibition: % is scaled to controls: 0 for no effect and ±100 for the full control effect
Details: Drosophila S3 cells, BODIPY lipid droplet/cell ratio, laser cytometry, cells loaded with oleic acid; for activity change, negative = inhibition: at 57.5 µM (top of the series)
Excerpt: NIH Molecular Libraries Probe Production Centers Network [MLPCN]
NIH Chemical Genomics Center [NCGC]
Assay Submitter (PI): Beller, Mathias; Max-Planck-Institut fur Biophysikalische Chemie
NCGC Assay Overview: Storing lipids as a reservoir for energy or the anabolism of elementary metabolites is a common feature of probably all cells and is conserved from bacteria to humans. The universal cellular lipid storage organelle is the so-called lipid storage droplet (LD). Although ubiquitous, LDs share a simple structure composed of a hydrophobic core that harbors the storage lipids, which is shielded by a droplet-specific phospholipid monolayer to which proteins are attached. The current model of LD biogenesis involves an incorporation of the lipid core into the membrane leaflets of the endoplasmic reticulum (ER) followed by a subsequent budding-like maturation of a LD, which ultimately pinches off. Once released, LD volume can increase by localized lipogenesis or fusion of existing droplets. Storage lipids are re-mobilized enzymatically by lipase activity. Lipase regulation in the adipocyte is heavily studied and involves multiple components including catecholamine signaling, the LD-associated proteins Perilipin and comparative gene identification-58 (CGI-58) and at least two lipases named hormone sensitive lipase (HSL) and adipocyte triglyceride lipase (ATGL). LD regulation outside of the adipocyte is poorly understood and only few components are known. However, there is an urgent need to learn more about ectopic fat depots as mislocalized storage of lipids, for example in the liver or muscle, is an eminent health problem associated with insulin resistance or the metabolic syndrome. We developed a laser-scanning cytometer assay to enable 1,536-well screening and combined the results of the small molecules screen with an RNAi database based on lipid storage.
NCGC Assay Protocol Summary:
We dispensed 4 uL of cells at 1.25 x 10^6 cells/mL into LoBase Aurora COC 1,536-well plates (black walled, clear bottom) with a bottle-valve solenoid-based dispenser (Aurora) to obtain 5,000 cells/well. Triacsin C (Sigma-Aldrich T-4540), an inhibitor of long-chain fatty acyl CoA synthetase that blocks synthesis of triglycerides, was used as a positive control for lipid under-storage. A total of 23 nL of compound solution of different concentrations were transferred to the assay plates using a Kalypsys pin tool equipped with a 1,536-pin array containing 10-nL slotted pins (FP1S10, 0.457-mm diameter, 50.8 mm long; V&P Scientific). One microliter of oleic acid (400 uM) was added, and the plate was lidded with stainless steel rubber gasket lined lids containing pinholes. […] Fluorescence was detected by excitation of the fluorophores with a 488-nm laser on an Acumen Explorer (TTP Lab Tech). The total intensity in channel 1 (500-530 nm) reflected lipid droplet accumulation. […] The ratio of the total intensity in PMT channel 1 over total intensity of channel 3 was also calculated. Percent activity was computed relative to an internal control (100% inhibited lipid droplet deposition due to the presence of 20 uM Triacsin C), which was added to 32 wells/plate.

[1] = measured here: cell count channel max response
[2] = measured here: lipid channel max response

Row | Compound | activity change, negative = inhibition | max response [1] | max response [2]
1 | CS(=O)(=O)N1CCC2(CCCN(C(=O)Nc3ccccc3)C2)CC1 | 1.48% (inactive) | 3.7% | 9.01%
2 | COc1ncc2nc(-c3ccccc3)c(=O)n(-c3ccccc3)c2n1 | 3.9% (inactive) | 10.3% | 11.5%
3 | O=C(c1cccc(F)c1)N1CCC2(CC1)CCN(c1cccc(-c3ccccc3)c1)CC2 | -5.71% (inactive) | -11.6% | -13.5%
4 | COCCNc1cc(-c2ccccc2C(F)(F)F)ncn1 | 7.86% (inactive) | 16.6% | 25.3%
5 | CCNc1ncc2nc(-c3cn(C)c4ccccc34)c(=O)n(-c3ccccc3)c2n1 | -0.273% (inactive) | 19.3% | 17.5%
6 | FC(F)(F)c1cc(CN2CC3(CCNCC3)C2)cc(C(F)(F)F)c1 | -2.16% (inactive) | -18% | -13.5%
7 | COc1ccc(C(=O)N2CCC3(CC2)CN(C(=O)Nc2ccccc2)C3)cc1 | 5.49% (inactive) | 8.4% | 17.6%
8 | O=c1c(-c2cc(F)cc(F)c2)nc2cnc(N3CCOCC3)nc2n1C[C@H]1CCCO1 | 5.53% (inactive) | 8.91% | 13.4%
9 | CN1CCN(c2ncc3nc(-c4cccc(C#N)c4)c(=O)n(Cc4ccc(F)cc4)c3n2)CC1 | -3.63% (inactive) | 1.09% | -4.23%
10 | COC(=O)N1CCC[C@@]2(CCN(C(=O)Nc3ccccc3)C2)C1 | 3.74% (inactive) | -3.53% | 3.51%
11 | CN(C)Cc1ccccc1-c1nccc(N(C)C)n1 | 2.35% (inactive) | 4.56% | 7.89%
12 | CNc1ccnc(-c2c(C)noc2C)n1 | 4.8% (inactive) | -12.7% | -8.12%
13 | c1ccc2c(NC3CCNCC3)nc(-c3ccoc3)nc2c1 | 0.038% (inactive) | 5.08% | 2.41%
14 | CNc1ncncc1-c1ccccc1OC | 5.61% (inactive) | 8.32% | 13.5%
